# Measurements as given in PubChem BioAssay (EPA / NIEHS).
# Inconclusive results are not listed. Active and inactive are the calls of the source. The calls were made as follows, unless noted: active = hit-call score of the fitted dose curve at least 0.9, where 1 is the maximum; inactive = score below 0.9.
# Columns and labels:
# TTR (gene 7276) = assay: CCTE_GLTED_hTTR_0.125uM: CCTE's human Transthyretin (hTTR) Inhibition Assay, with 0.125uM TTR, Great Lakes Toxicology and Ecology Division (GLTED) Lab (AID 2284431);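 also: hits lower the fluorescence signal relative to DMSO baseline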
# In short: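 Probe-displacement format: chemicals competing for the T4 site release ANSA from 0.125uM TTR during a 2 h incubation, measured by fluorescence at 380 excitation and 475 emission.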
# [1] = CCTE_Padilla_ZF_Score.General: CCTE's 144 Hour Post-fertilization zebrafish Assay Score for General Malformation, Padilla Lab (AID 2284411)
# In short: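 Wild-type zebrafish embryos were plated singly at 6-8 hpf in 10% Hanks' and exposed in sealed wells at 26C until rinsed on 5 dpf. At 6 dpf two blinded assessors scored mortality, hatching and malformations by stereomicroscopy; gain-of-signal versus DMSO.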
# [2] = CCTE_Padilla_ZF_Score.Tail: CCTE's 144 Hour Post-fertilization zebrafish Assay Score for Tail Malformation, Padilla Lab (AID 2284414)
# In short: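 Wild-type zebrafish embryos, one per well in 200 uL 10% Hanks', dosed at 6-8 hpf, sealed, and kept at 26 C on a 14:10 h light cycle. Chemical was rinsed out at 5 dpf. Blinded brightfield scoring of tail defects followed at 6 dpf.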
# [3] = CCTE_Padilla_ZF_Score.Blood_pooling: CCTE's 144 Hour Post-fertilization zebrafish Assay Score for Blood Pooling, Padilla Lab (AID 2284415)
# In short: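 Wild-type outbred zebrafish embryos, one per well in 10% Hanks', exposed from 6–8 hpf in sealed plates at 26C on 14:10 h light:dark, rinsed at 5 dpf. Blinded stereomicroscope scoring of blood pooling at 6 dpf; gain-of-signal versus DMSO.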
# [4] = CCTE_Padilla_ZF_Score.Any: CCTE's 144 Hour Post-fertilization zebrafish Assay Score for Any Mortality or Malformation, Padilla Lab (AID 2284416)
# In short: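 Wild-type zebrafish embryos with chorions, one per well in 10% Hanks' from 6–8 hpf, dosed in sealed plates at 26 C, 14:10 h light:dark; rinsed at 5 dpf; blinded scoring at 6 dpf for death or malformation, versus DMSO.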
# [5] = tested on: SRY-box transcription factor 17 (SOX17) Protein Expression, Deisenroth Lab, SOX17 (gene 64321); assay: CCTE_Deisenroth_DEVTOX-GLR_Endo_SOX17: CCTE's DevTox GLR-Endo Assay Evaluation of SRY-box transcription factor 17 (SOX17) Protein Expression, Deisenroth Lab (AID 2284413)
# In short: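 Seed RUES2-GLR cells 24 h; start endoderm differentiation; dose at 0 and 24 h (1 nM - 200 uM, 10 points); fix at 48 h, stain nuclei, image 5 fields/well; compute SOX17+/total cells vs 0.2% DMSO.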
# [6] = tested on: Brachyury (BRA) Protein Expression, TBXT (gene 6862); assay: CCTE_Deisenroth_DEVTOX-GLR_Endo_BRA: CCTE's DevTox GLR-Endo Assay Evaluation of Brachyury (BRA) Protein Expression, Deisenroth Lab (AID 2284417)
# In short: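 Read-out: BRA+ cell count divided by total cell count by high-content imaging (5 fields per well), expressed relative to 0.2% DMSO solvent control. RUES2-GLR cells dosed twice over a 48 h differentiation; concentrations 1 nM - 200 uM.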
# [7] = CCTE_Deisenroth_DEVTOX-GLR_Endo_CellCount: Viability Assessment in CCTE's DevTox GLR-Endo Assay, Deisenroth Lab (AID 2284420)
# In short: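 Viability in differentiating RUES2-GLR cultures is scored by fluorescent nuclear counts after 48 h and two 24-hourly chemical treatments, as percent change from the 0.2% DMSO control.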
# [8] = tested on: SRY-box transcription factor 17 (SOX17) Protein Expression, Deisenroth Lab, SOX17 (gene 64321); assay: CCTE_Deisenroth_DEVTOX-GLR_Pluri_SOX17: CCTE's DevTox GLR-Pluri Assay Evaluation of SRY-box transcription factor 17 (SOX17) Protein Expression, Deisenroth Lab (AID 2284427; active = hit-call score of the fitted dose curve at least 0.9, where 1 is the maximum)
# In short: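 Seed cells 24 h; differentiate 48 h, dosing at 0 and 24 h (1 nM - 200 uM); fix, stain nuclei, image 5 fields per well; count SOX17+ cells over total cells and subtract 0.2% DMSO control.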
# [9] = tested on: SRY-box transcription factor 2 (SOX2) Protein Expression, Deisenroth Lab, SOX2 (gene 6657); assay: CCTE_Deisenroth_DEVTOX-GLR_Pluri_SOX2: CCTE's DevTox GLR-Pluri Assay Evaluation of SRY-box transcription factor 2 (SOX2) Protein Expression, Deisenroth Lab (AID 2284428)
# In short: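 SOX2 expression frequency is scored in a human pluripotent reporter line, RUES2-GLR, exposed to chemicals twice over 48 h. Imaging-based SOX2+ cell percentage is normalized as change versus 0.2% DMSO.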
# [10] = tested on: Brachyury (BRA) Protein Expression, Deisenroth Lab, TBXT (gene 6862); assay: CCTE_Deisenroth_DEVTOX-GLR_Pluri_BRA: CCTE's DevTox GLR-Pluri Assay Evaluation of Brachyury (BRA) Protein Expression, Deisenroth Lab (AID 2284429; active = hit-call score of the fitted dose curve at least 0.9, where 1 is the maximum)
# In short: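 An inducible fluorescent BRA reporter in RUES2-GLR cells tracks mesoderm differentiation. Compounds (10 concentrations, 1 nM - 200 uM) are dosed twice within a 48-h differentiation. The endpoint subtracts the 0.2% DMSO control from percent BRA+ cells.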
# [11] = CCTE_Deisenroth_DEVTOX-GLR_Pluri_CellCount: Viability Assessment in CCTE's DevTox GLR-Pluri Assay Evaluation of Total Cell Counts, Deisenroth Lab (AID 2284430)
# In short: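 RUES2-GLR human pluripotent cells, seeded 24 h, then differentiated 48 h with two chemical exposures 24 h apart; 10-point series 1 nM - 200 uM. Fixed, nuclear-stained, imaged (5 fields/well); nuclei count as % change vs 0.2% DMSO.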
smiles,measurement,setting,value
O=C(c1ccccc1)c1ccccc1,AC50,TTR (gene 7276),21.3 µM (active)
O=P(O)(O)CCC(F)(F)C(F)(F)C(F)(F)C(F)(F)C(F)(F)C(F)(F)C(F)(F)C(F)(F)F,AC50,[1],1.78 µM (active)
same,outcome,[2],inactive
same,outcome,[3],inactive
same,AC50,[4],2.32 µM (active)
CN(Cc1cnc2nc(N)nc(N)c2n1)c1ccc(C(=O)N[C@@H](CCC(=O)O)C(=O)O)cc1,AC50,[5],0.319 µM (active)
same,AC50,[6],0.329 µM (active)
same,AC50,[7],0.361 µM (active)
same,outcome,[8],inactive
same,AC50,[9],0.0314 µM (active)
same,outcome,[10],inactive
same,outcome,[11],inactive
NC(C(F)(F)F)C(F)(F)F,outcome,[1],inactive
same,outcome,[2],inactive
same,outcome,[3],inactive
same,outcome,[4],inactive
O=CC(F)(F)C(F)(F)C(F)(F)F,AC50,[1],79.6 µM (active)
same,outcome,[2],inactive
same,outcome,[3],inactive
same,outcome,[4],inactive
O=C(O)CCC(F)(F)C(F)(F)C(F)(F)C(F)(F)C(F)(F)F,AC50,[1],10.7 µM (active)
same,outcome,[2],inactive
same,outcome,[3],inactive
same,AC50,[4],10 µM (active)
O=CC(F)(F)C(F)(F)C(F)(F)C(F)F,outcome,[1],inactive
same,outcome,[2],inactive
same,outcome,[3],inactive
same,outcome,[4],inactive
CCCCCCCCCC=CCC1CC(=O)OC1=O (stereo not given),AC50,TTR (gene 7276),7.87 µM (active)
FC(OC(F)(F)C(F)(F)C(F)(F)F)C(F)(F)F (stereo not given),outcome,[1],inactive
same,outcome,[2],inactive
same,outcome,[3],inactive
same,outcome,[4],inactive
CCCCCCc1ccc(N)cc1,AC50,TTR (gene 7276),9.58 µM (active)
O=C(F)C(F)(F)C(F)(F)C(F)(F)C(=O)F,outcome,[1],inactive
same,outcome,[2],inactive
same,outcome,[3],inactive
same,outcome,[4],inactive
FC(F)(F)C1(F)C(F)(F)C(F)(F)C(F)(F)C1(F)F,outcome,[1],inactive
same,outcome,[2],inactive
same,outcome,[3],inactive
same,outcome,[4],inactive
CC(=O)Nc1ccc(O)cc1,outcome,[5],inactive
same,outcome,[6],inactive
same,outcome,[7],inactive
same,outcome,[8],inactive
same,outcome,[9],inactive
same,outcome,[10],inactive
same,outcome,[11],inactive
CCC(C)c1ccccc1O (stereo not given),AC50,TTR (gene 7276),22.4 µM (active)
